Source: the supplement of paper PMC13380429
Values without a mark were called inactive.

System: Vero E6 infected with SARS-CoV-2
Assay: inhibition of SARS-CoV-2 cytopathic effect; higher = more antiviral protection, active = above 15
Details: 48 h

Compound: N[C@@H](Cc1c[nH]c2ccccc12)C(=O)O [tryptophan]
- inhibition of SARS-CoV-2 cytopathic effect (1 nM): -6.32%
- inhibition of SARS-CoV-2 cytopathic effect (8.33 nM): -7.31%
- inhibition of SARS-CoV-2 cytopathic effect (100 nM): -3.29%
- inhibition of SARS-CoV-2 cytopathic effect (833.33 nM): -4.07%
- inhibition of SARS-CoV-2 cytopathic effect (10000 nM): -10.4%

Compound: CCN(CC)CCOC(=O)C(c1ccccc1)C1CCCCC1 (stereo not given) [drofenine]
- inhibition of SARS-CoV-2 cytopathic effect (1 nM): -1.59%
- inhibition of SARS-CoV-2 cytopathic effect (8.33 nM): 1.9%
- inhibition of SARS-CoV-2 cytopathic effect (100 nM): -1.61%
- inhibition of SARS-CoV-2 cytopathic effect (833.33 nM): -1.42%
- inhibition of SARS-CoV-2 cytopathic effect (10000 nM): 1.22%

Compound: CCCN(CCC)CCc1ccc(OC)c(OCCc2ccccc2)c1
- inhibition of SARS-CoV-2 cytopathic effect (1 nM): -1.09%
- inhibition of SARS-CoV-2 cytopathic effect (8.33 nM): -0.82%
- inhibition of SARS-CoV-2 cytopathic effect (100 nM): 0.93%
- inhibition of SARS-CoV-2 cytopathic effect (833.33 nM): 0.13%
- inhibition of SARS-CoV-2 cytopathic effect (10000 nM): -2.05%

Compound: Cc1ccccc1N(C)C(=O)c1ccc([S+]([O-])c2nccs2)c([N+](=O)[O-])c1 (stereo not given)
- inhibition of SARS-CoV-2 cytopathic effect (1 nM): -0.08%
- inhibition of SARS-CoV-2 cytopathic effect (8.33 nM): -0.71%
- inhibition of SARS-CoV-2 cytopathic effect (100 nM): 1.56%
- inhibition of SARS-CoV-2 cytopathic effect (833.33 nM): 16.5% (active)
- inhibition of SARS-CoV-2 cytopathic effect (10000 nM): 12.2%

Compound: CC(=O)[C@H]1CC[C@H]2[C@@H]3CC[C@H]4C[C@H](O)CC[C@]4(C)[C@H]3CC[C@]12C [allopregnanolone]
- inhibition of SARS-CoV-2 cytopathic effect (1 nM): 0.625%
- inhibition of SARS-CoV-2 cytopathic effect (8.33 nM): 0.465%
- inhibition of SARS-CoV-2 cytopathic effect (100 nM): -0.195%
- inhibition of SARS-CoV-2 cytopathic effect (833.33 nM): 0.8%
- inhibition of SARS-CoV-2 cytopathic effect (10000 nM): -0.82%

Compound: C/C(=N\Nc1nnc2c(n1)[nH]c1c(C)cccc12)c1ccccn1
- inhibition of SARS-CoV-2 cytopathic effect (1 nM): 0.125%
- inhibition of SARS-CoV-2 cytopathic effect (8.33 nM): -0.485%
- inhibition of SARS-CoV-2 cytopathic effect (100 nM): 1.94%
- inhibition of SARS-CoV-2 cytopathic effect (833.33 nM): 1.06%
- inhibition of SARS-CoV-2 cytopathic effect (10000 nM): -7.81%

Compound: CN1C2CCC1CC(OC(c1ccccc1)c1ccc(Cl)cc1)C2 (stereo not given)
- inhibition of SARS-CoV-2 cytopathic effect (1 nM): 5.63%
- inhibition of SARS-CoV-2 cytopathic effect (8.33 nM): 6.26%
- inhibition of SARS-CoV-2 cytopathic effect (100 nM): -1.76%
- inhibition of SARS-CoV-2 cytopathic effect (833.33 nM): -2.87%
- inhibition of SARS-CoV-2 cytopathic effect (10000 nM): 17.4% (active)
